Bioassay records (PubChem BioAssay)
Sampled rows, rich in hits. Any-hit rate of the full collection: about 2.1%.
INS-1E GSIS act – primary screen for activators of insulin secretion dependent on glucose, INS-1E cells, GLuc reporter luminescence; INS-1E GLuc reporter insulin secretion, 2-3 h; activation, % at 16.6 µM; 370,000 tested, 0.61% active;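 active = lowest replicate activation of at least 40%, so every replicate reaches that level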;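 also: 0% = median of neutral control wells and 100% = median of IBMX positive control wells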
NSD2 HMT inh – NSD2 (human) methyltransferase inhibition | O96028 | NSD2 peptide methylation, AlphaScreen, 120 min | inhibition, % at 12.5 µM | 310,000 tested, 0.54% active | AID 743445; in the data active = inhibition above about 50%
Target sequence (O96028 whole entry, looked up): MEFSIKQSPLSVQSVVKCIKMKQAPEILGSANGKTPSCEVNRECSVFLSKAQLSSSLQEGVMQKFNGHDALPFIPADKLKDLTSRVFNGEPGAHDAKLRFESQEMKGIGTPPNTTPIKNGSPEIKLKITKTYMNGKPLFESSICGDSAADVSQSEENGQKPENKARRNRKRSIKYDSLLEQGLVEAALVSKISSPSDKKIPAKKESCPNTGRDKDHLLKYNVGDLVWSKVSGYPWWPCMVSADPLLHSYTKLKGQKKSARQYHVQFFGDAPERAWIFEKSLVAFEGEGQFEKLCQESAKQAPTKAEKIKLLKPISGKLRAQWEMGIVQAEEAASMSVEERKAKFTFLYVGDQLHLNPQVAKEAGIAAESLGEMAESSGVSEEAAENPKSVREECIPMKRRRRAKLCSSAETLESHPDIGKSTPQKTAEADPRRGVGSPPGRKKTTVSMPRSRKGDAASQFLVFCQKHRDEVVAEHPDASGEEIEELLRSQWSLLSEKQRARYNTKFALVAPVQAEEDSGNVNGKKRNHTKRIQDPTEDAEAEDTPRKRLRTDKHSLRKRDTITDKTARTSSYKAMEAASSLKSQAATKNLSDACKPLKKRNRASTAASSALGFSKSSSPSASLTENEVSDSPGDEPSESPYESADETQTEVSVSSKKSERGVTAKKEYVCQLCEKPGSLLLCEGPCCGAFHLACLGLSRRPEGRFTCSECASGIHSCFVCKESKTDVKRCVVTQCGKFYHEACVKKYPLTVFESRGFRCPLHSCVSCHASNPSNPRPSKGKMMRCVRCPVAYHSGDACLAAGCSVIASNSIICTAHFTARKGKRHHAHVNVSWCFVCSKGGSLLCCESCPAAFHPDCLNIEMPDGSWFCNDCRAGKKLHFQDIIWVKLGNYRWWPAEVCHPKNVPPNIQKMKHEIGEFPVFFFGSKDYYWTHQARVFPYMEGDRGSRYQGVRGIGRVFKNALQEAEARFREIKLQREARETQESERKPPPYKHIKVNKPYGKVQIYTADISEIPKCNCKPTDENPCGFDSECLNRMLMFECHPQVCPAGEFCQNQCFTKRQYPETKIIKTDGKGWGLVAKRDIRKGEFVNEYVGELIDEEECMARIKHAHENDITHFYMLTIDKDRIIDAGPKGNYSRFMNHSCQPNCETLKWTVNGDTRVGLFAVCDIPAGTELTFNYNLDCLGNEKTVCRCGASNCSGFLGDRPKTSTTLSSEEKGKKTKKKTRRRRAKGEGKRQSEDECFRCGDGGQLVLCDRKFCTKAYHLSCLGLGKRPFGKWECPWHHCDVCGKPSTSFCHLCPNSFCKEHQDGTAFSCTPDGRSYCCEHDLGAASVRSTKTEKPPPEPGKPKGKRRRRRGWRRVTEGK
AF4-AF9 inh – inhibitors of human MLL-AF4/AF9 interaction; P42568; AlphaScreen, biotin-AF4 peptide binding to FLAG-AF9; inhibition, % at 10 µM; 350,000 tested, 0.47% active; AID 651704;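 active = every replicate reaching a set inhibition limit, whatever the replicate mean, cut at about 25% in these data; inconclusive = mean inhibition reaches that limit but some replicates miss it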;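 also: 0% = plate neutral control median and 100% = total signal loss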
PGC1a acetyl inh – PGC1a acetylation modulation, inhibitor mode; inhibition, % at 15.6 µM; AID 651687; U2OS PGC1a acetylation, AlphaScreen anti-acetyl-lysine; with virally co-expressed GCN5 acetyltransferase; 350,000 tested, 0.17% active;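 active = every replicate shows inhibition of at least 40%; inconclusive = mean inhibition at least 40% but some replicate below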;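 also: 0% = neutral control wells and 100% = positive control wells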
Env fusion inh – blocks HIV Env-driven cell-cell fusion; HeLa-JRFL Env/CEM21 cell fusion, luciferase; inhibition, % at 12.3 µM; 360,000 tested, 1.1% active;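 active = mean replicate inhibition score of at least 50 and every replicate individually at or above 50; inconclusive = only one of the two criteria met; inactive = mean below 50 and not all replicates reaching 50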;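 also: 0% = plate neutral controls and 100% = maraviroc near 300 nM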
* = called active by the depositor; ? = inconclusive; nt = no result given; [ ] = dose if it differs, or a comment.

SMILES | INS-1E GSIS act | NSD2 HMT inh | AF4-AF9 inh | PGC1a acetyl inh | Env fusion inh
O=[N+]([O-])c1ccc(COc2ccc(-c3[nH]ncc3-c3ccc(Cl)cc3)c(O)c2)cc1 | 41.2* | 0.6 | nt | -0.3 | nt
CC(=O)Nc1ccc(S(=O)(=O)N2CCC(C(=O)NCc3ccco3)CC2)cc1 | 33.0 | -2.6 | -0.9 | nt | -25.3
COc1ccc(C(CCN2CCCC(C)C2)c2c(OC)cc(OC)c3c(-c4ccccc4)cc(=O)oc23)cc1 (stereo not given) | 12.6 | nt | 27.3* | -9.6 | -106.7
CCCNC(=O)N1CC2(CN(Cc3cccc(F)c3)C2)c2c([nH]c3cc(OC)ccc23)[C@H]1CO | -19.7 | nt | 25.9* | 8.5 | nt
COc1ccc(N(C(=O)CSCC(=O)Nc2cc(C)on2)C(C(=O)NC2CCCCC2)c2ccc(O)c(O)c2)cc1 (stereo not given) | -10.1 | 3.5 | 2.4 | nt | 56.6*
COc1ccc(-c2noc(CCCCC(=O)N3CCN(c4cc(C)ccc4C)CC3)n2)cc1 | -53.1 | nt | -1.8 | 14.9 | 68.3*
CCc1c(C(=O)Nc2ccc(C)c(C)c2)[nH]c(C)c1C(C)=O | 113.7* | 1.8 | -1.8 | 1.4 | -19.7
COc1ccccc1S(=O)(=O)N[C@@H]1CC[C@@H](CC(=O)N2CCN(C)CC2)O[C@H]1CO | 6.4 | nt | 0.3 | 2.9 | -22.3[16.7 µM]
O=C(CCl)Nc1cc(-c2ccccc2)nn1-c1ccccc1 | nt | 6.8 | nt | -0.7 | 36.8
Cc1c(Cl)cccc1NC(=S)NNc1ncc(C(F)(F)F)cc1Cl | nt | 3.1 | nt | 8.1 | 67.5*
CC1=C(C)CC(C(=O)N2CCN(Cc3ccccc3)CC2)C(C(=O)O)C1 (stereo not given) | 2.7 | 11.1 | nt | -3.2 | -33.6
COC(=O)c1cc(Cl)cc(Cl)c1OS(=O)(=O)N(C)C | -2.5 | -0.5 | -3.2 | -5.4 | -1.2
CCOc1ccc(CCn2c(-c3ccco3)nc3ccccc3c2=O)cc1OCC | nt | 1.6 | -11.7 | nt | 62.5*
COc1ccc2sc(N(CCCN(C)C)C(=O)c3ccc(S(=O)(=O)N4CCCc5ccccc54)cc3)nc2c1 | 21.7 | 1.6 | 31.5* | nt | -37.6
Cc1nn(-c2ccccc2)c(Cl)c1/C=C1\SC(=S)N(C)C1=O | 3.9 | -1.8 | nt | nt | -19.9
COc1cc2ccccc2cc1C(=O)N(CCN(C)C)c1nc2c(OC)ccc(OC)c2s1 | -25.0 | 27.8 | 50.1* | -13.3 | -14.4
CC(=O)c1c(C)[nH]c(C(=O)Nc2cc(C)ccc2C)c1C | 4.4 | nt | -0.2 | -1.6 | -6.5
Cc1ccc(S(=O)(=O)N(C)C)cc1NC(=O)c1sccc1Cl | -1.8 | -3.6 | -2.4 | -7.7 | 8.1
CN(C)S(=O)(=O)c1cccc(NC(=O)CCc2nc3sc4c(c3c(=O)[nH]2)CCCC4)c1 | nt | -1.4 | 2.0 | 2.8 | 23.2
CCOC(=O)c1c(NC(=O)CSc2ncnc3[nH]ncc23)sc2c1CCC(C)C2 (stereo not given) | -1.2 | -1.1 | -0.8 | -8.6 | 12.6
CCCCCC(=O)N1C[C@H](n2cc(-c3ccc(F)cc3)nn2)[C@@H](O)C[C@@H]1c1ccc(C)cc1 | -33.5 | nt | 0.9 | 66.6* | 1.2
O=C1CC(C(=O)N(CC2CCCO2)C(C(=O)NC2CCCCC2)c2ccncc2)CS1 (stereo not given) | 12.2 | 18.3 | nt | -1.9 | 77.6*
Nc1c(C(=O)Nc2ccc3c(c2)OCCO3)nnn1Cc1cccc(F)c1 | 1.4 | 1.1 | -13.4 | nt | -81.3
CC(NC(=O)c1ccccc1NC(=O)CN1CCc2ccccc2C1)c1ccccc1 (stereo not given) | -10.6 | -2.9 | 2.3 | -11.1 | 69.0*
COc1ccc(Cc2nnc(NC(=O)Cc3cccs3)s2)cc1OC | 153.4* | nt | nt | -6.4 | 20.0
SMILES | INS-1E GSIS act | NSD2 HMT inh | AF4-AF9 inh | PGC1a acetyl inh | Env fusion inh
CC(C)(C)OC(=O)N1CCc2onc(-c3ccc([N+](=O)[O-])cc3)c2C1=O | 6.5 | nt | 2.5 | 11.7 | 9.2
CCOC(=O)C1=C(O)C(=O)N(c2ccc(S(N)(=O)=O)cc2)C1c1ccccc1 (stereo not given) | nt | 0.1 | nt | -5.0 | nt
N#C[C@H]1[C@@H](c2ccc(-c3ccccc3)cc2)[C@@H](CO)N1S(=O)(=O)Cc1ccccc1 | -25.1 | nt | 0.5 | -7.9 | 62.5*[16.7 µM]
COc1ccc(CC(=O)OCC(=O)N2CCCc3ccccc32)cc1OC | 110.8* | nt | -1.8 | 11.6 | -2.5
CCn1c(COc2ccccc2C)nnc1SCC(=O)Nc1ccc2c(c1)OCCO2 | nt | 0.1 | nt | -23.6 | 20.8
COc1ccc(S(=O)(=O)Nc2cc(Cl)ccc2OC)cc1 | 14.3 | -4.5 | nt | -19.7 | ?
CC(OC(=O)CNS(=O)(=O)c1ccc(C#N)cc1)C(=O)Nc1cccc(C#N)c1 (stereo not given) | 21.8 | -1.0 | -0.1 | nt | 0.4
Oc1c(C(c2ccccn2)N2CCC(Cc3ccccc3)CC2)cc(Cl)c2cccnc12 (stereo not given) | 0.9 | -3.0 | 45.0* | nt | -66.5
NS(=O)(=O)c1ccc(Sc2nc3ccccc3s2)c([N+](=O)[O-])c1 | nt | 4.1 | 4.2 | 1.1 | 73.4*
CCOC(=O)c1cc2sccc2n1CC(=O)N1CCc2ccccc21 | 5.9 | 0.0 | 1.5 | 2.0 | 62.3*
